# LASV entry inh – qHTS for Inhibitors of binding or entry into cells for Lassa Virus. AID 540256, 2011. Lassa virus pseudotype entry inhibition, cell reporter. hit rate 1.2% among 300,000. Potency, µM (titrated, usually from 37.9 µM), for the others: top-dose activity change, negative = inhibition, hits mostly inhibitors; calls by dose curve; tested in HEK293 cells; further: potency means the concentration at half of the fitted maximal effect; on the % scale 0 is the no-effect control and ±100 the full control effect; nearly all actives have a fitted effect of over 50% in size
# HCMV inh – qHTS Assay for inhibitors of the human cytomegalovirus (HCMV). HFF cells, HCMV-luciferase reporter, 72 h; active compounds read low. activity change, negative = inhibition, % at 57.5 µM. hit rate 4.5% among 410,000. AID 1259415, 2018; in the data active means activity change below about -60%; inconclusive means no clear call, values can overlap the other calls; inactive means above about -39%; further: on the % scale 0 is the no-effect control and ±100 the full control effect
#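 HFF cells seeded 16 h at 37C, treated with compounds, infected with luciferase-reporter HCMV at MOI 1 PFU/cell; luciferase read at 72 h post infection, normalized to buffer-only and Salinomycin controls.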
# Marburg entry inh – qHTS for inhibitors of binding or entry into cells for Marburg Virus; Marburg virus pseudotyped entry inhibition, cell reporter; Potency, µM (doses to about 37.8 µM), inactives show at the highest dose activity change, negative = inhibition, most hits filed as inhibitors; hit rate 1.8% among 300,000; calls by dose curve; tested in HEK293 cells; further: potency means the concentration at half of the fitted maximal effect; on the % scale 0 is the no-effect control and ±100 the full control effect
# SARS PLP yeast – qHTS of Yeast-based Assay for SARS-CoV PLP | S. cerevisiae expressing SARS-CoV PLpro, growth rescue | Potency, µM (doses to about 32.9 µM), without a hit: top-dose activity, positive = growth rescue, most hits filed as activators | hit rate 0.19% among 330,000; calls by dose curve; further: potency means the concentration at half of the fitted maximal effect; 0% is about no effect; nearly all actives have a fitted effect of over 55% in size
# HCV inh – qHTS Assay for Inhibitors of Hepatitis C Virus (HCV); Huh7.5.1 HCVcc-Cre infection, luciferase reporter, 44 h; hit rate 3.4% among 340,000; Potency, µM (series often up to 41.8 µM), inactives show at the top dose activity change, negative = inhibition, most hits filed as inhibitors; active means well fitted inhibition curve with a large enough effect; inconclusive means small, poorly fitted or top-dose-only effect, or another doubt; inactive means no such curve, though single readings can be large or run the other way; further: potency means the concentration at half of the fitted maximal effect; on the % scale 0 is the no-effect control and ±100 the full control effect
#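 After 44 h co-culture of compound, cells and HCVcc-Cre (~0.5 moi), substrate is added for 15 min at room temperature and luciferase measured over 15 sec. Cells were seeded at 1,000/well and pre-cultured 4 h.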
# FMDV antiviral – High Throughput Screening for Foot and Mouth Disease Virus Antivirals. hit rate 1.2% among 410,000. FMDV antiviral cell-based qHTS. Potency, µM (series often up to 57.9 µM), for inactives: top-dose activity change, negative = inhibition, hits mostly inhibitors. AID 1159524, 2015; calls by dose curve; tested in HEK293T cells; further: read-out not given here; potency means the concentration at half of the fitted maximal effect; on the % scale 0 is the no-effect control and ±100 the full control effect; nearly all actives have a fitted effect of over 45% in size
# Active calls of the source: *; ? = inconclusive; . = no result given; [ ] = another dose, or the depositor's remark. Hits are enriched below; roughly 8% of the tested compounds scored in any of these assays.
SMILES,LASV entry inh,HCMV inh,Marburg entry inh,SARS PLP yeast,HCV inh,FMDV antiviral
CC1=C(C(=O)OCC(C)C)C(c2ccsc2)C2=C(CCCC2=O)N1 (centres undefined),-4%,-78*,5%,12%,2%,-22%
CCn1c(SCC(=O)NC2CCCCC2)nc2c(c1=O)SC(C)C2 (centres undefined),12%,-30,26%,4%,2%,-24%
O=[N+]([O-])c1ccc(Nc2ccccc2)c2nonc12,.,?,.,-4%,-20%,?
COc1cc(OC)cc(-c2nc3ccccc3c(=O)n2OC(=O)c2ccc(C)c(C)c2)c1,?,22,11µM*,26%,-4%,?
CCOC(=O)c1ccccc1NC(=O)C=C(C)C,7%,-11,?,30%,3%,11%
COc1ccc(NC(=O)C2CCCN(C(=O)c3ccc(Cl)cc3)C2)cc1Cl (centres undefined),.,-73*,.,3%,?,-11%
Cc1ccc(-n2c(C)cc(C(=O)COc3cccnc3[N+](=O)[O-])c2C)cc1,?,-99*,?,18%,?,?
COc1cc(SC)ccc1C(=O)Nc1ccc2c(c1)OCCO2,12µM*,37,?,-9%,?,-13%
CC1=C(C(=O)OCc2ccc(C)cc2)C(c2ccccc2C(F)(F)F)CC(=O)N1 (centres undefined),?,-33,3%[46.1 µM],.,.,0%
C=CCC[C@H](Cc1ccc(F)cc1)C(=O)OC[C@H](C)NC(=O)[C@H](CC=C)CC(=O)NCCO,.,-69*,.,-11%,5%,-14%
O=C(COC(=O)c1c2c(nc3ccccc13)CCCC2)Nc1ccc2c(c1)OCO2,?,-27,?,-13%,5.6µM*,-21%
COc1cccc(/C=C2/SC(=S)N(CCC(=O)N3CCOCC3)C2=O)c1,?,-4,5µM*,1%,?,18%
CC(=O)/C=C/c1ccccc1,.,-28,.,5%,10%,-3%
Clc1nc(Nc2ccc(N3CCOCC3)cc2)c2ccccc2n1,-6%,-72*,17%[46.1 µM],0%,?,?
COCCNC(=O)c1ccccc1NC(=O)c1nsc2ccccc12,23%[46.1 µM],31,.,.,.,12%
Cc1nn(-c2ccccc2)c2c1C(c1ccc(O)c(O)c1)N1C(=N2)C(Nc2ccccc2)=Nc2ccccc21 (centres undefined),4%,-1,9%,-11%,19%,-9%
CCc1nc2ccc(C(=O)Nc3ccc4c(c3)OCO4)cc2nc1CC,-17%,-31,10%,-1%,2µM*,49%
CO[C@H]1C=CO[C@@]2(C)Oc3c(C)c(O)c4c(O)c(c5c(nc6cc(C)ccn65)c4c3C2=O)NC(=O)/C(C)=C\C=C[C@H](C)[C@H](O)[C@@H](C)[C@@H](O)[C@@H](C)[C@H](OC(C)=O)[C@@H]1C,.,.,.,.,.,-18%
COc1ccccc1Nc1nnc(SCC(=O)Nc2nc(-c3ccc(F)cc3)cs2)s1,.,-88*,.,0%,-27%,-2%
Cc1ccc2nc(/C(C#N)=C/c3ccc(-c4cccc([N+](=O)[O-])c4)o3)[nH]c2c1,2%,-62*,5%,2%,-27%,3%
N#C/C(=C(/O)COC(=O)CSc1ccc2ccccc2c1)c1nc2ccccc2[nH]1,4%,-102*,?,?,7%,-23%
CCOC(=O)C1CCN(c2cc3c(cc2NC(=O)c2ccccc2F)n(C)c(=O)n3C)CC1,-12%[46.1 µM],0,-13%[46.1 µM],?,11µM*,-20%
c1ccc2c(c1)nc(NCc1ccc3c(c1)OCO3)n2CCN1CCOCC1,7%,-7,-10%,-1%,31%,-17%
Fc1ccc(Nc2nc3ccccc3c3nncn23)c(Cl)c1,0%[46.1 µM],-13,-15%[46.1 µM],.,.,-10%
CC1CCN(c2nc3nonc3nc2Nc2ccc(F)cc2)CC1,?,?,?,-3%,11µM*,28µM*
SMILES,LASV entry inh,HCMV inh,Marburg entry inh,SARS PLP yeast,HCV inh,FMDV antiviral
COc1ccc(Br)cc1/C=N/Nc1ccccn1,.,60,.,2%,11µM*,-12%
COc1ccc(CNC(=O)C2=C(C)C(=O)OC23CCN(C(C)=O)CC3)cc1,0%[46.1 µM],0,.,.,.,9%
COc1ccc(-n2nc(C(=O)Nc3ccc(OC)c(OC)c3)c3c4ccccc4n(C)c3c2=O)cc1,?,-64*,-26%,14%,?,-16%
CN1CCc2c(sc(NC(=O)C3COc4ccccc4O3)c2C(N)=O)C1 (centres undefined),?,-63*,17%,2%,.,16%
O=C(NC(c1ccc(F)cc1)c1ccc2ccccc2n1)C1CCN(Cc2ccc(Oc3ccccc3)cc2)CC1 (centres undefined),.,22,.,.,.,-14%
C=CCN1C(=O)CC[C@@]23C1=NC(C(=O)OC)=C(C(=O)OC)[C@@H]2N(C)c1ccccc13,.,.,14%[14.2 µM],.,.,.
Cc1cccc(NC(=O)c2sc3nc4c(cc3c2N)CCCCCC4)c1C,-28%[46.1 µM],-82*,?,.,.,-25%
CC(C)CC(=O)Nc1ccc(C(=O)OCc2cc(=O)n3nc(C(C)C)sc3n2)cc1,7%[46.1 µM],0,.,.,.,?
COc1ccc2c(c1)CC/C=C(/c1ccccc1)CCO2,.,-8,.,.,.,.
CC12C=C(/C=C/c3ccc(Br)cc3)C(C)(C1)C(c1ccc(Br)cc1)CC2=O (centres undefined),.,.,-26%[14.2 µM],.,.,.
O=C(NCCC[N+]1=CC=N[C@H]1c1ccccc1)N1CCCc2nc(-c3ccc(Br)cc3)ccc21,.,.,12%[14.2 µM],.,.,.
Cc1ccc(C(=O)Nc2ccc(CC(=O)O)cc2)o1,-5%,-29,-11%,1%,12%,-11%
O=C(CSc1n[nH]c(-c2ccccn2)n1)Nc1ccccc1,?,-79*,?,1%,?,-12%
CC1(C)[C@@]2(C(=O)N(CCC#N)CCC#N)CC[C@]1(C)C(=O)C2,.,.,-2%,.,.,.
COc1ccc(-n2nc(C(=O)Nc3ccc4c(c3)OCO4)c3c4ccccc4n(C)c3c2=O)cc1,-25%,84,0%,2%,11%,-21%
O=C(C[C@@H]1C=C[C@@H](NC(=O)C2CC2)[C@@H](CO)O1)NCc1ccccc1Cl,.,-62*,.,.,.,-8%
CCN1CCN(C(=O)c2ccc(Sc3ccccc3Cl)c([N+](=O)[O-])c2)CC1,-10%,-11,?,-8%,-12%,-16%
O=C(Nc1ccc(-c2csc(Nc3ccccc3)n2)cc1)c1ccccc1,.,-63*,.,-1%,?,-21%
COc1ccccc1N1CCN(S(=O)(=O)c2ccc(-c3cc(C(F)(F)F)on3)s2)CC1,0%[46.1 µM],-38,.,.,.,0.89µM*
Nc1nc(-c2ccc(-c3ccccc3)cc2)cs1,-27%[46.1 µM],-1,?,-28%,10µM*,9%
CN(C)c1cc[n+](CC[n+]2ccc(N(C)C)cc2)cc1,.,8,.,-12%,3%,4%
Oc1ccc(-c2onc(C(F)(F)F)c2-c2cscn2)c(O)c1,-6%,?,?,-1%,?,0%

# Assay outcomes (PubChem)
